# NRP1-CendR mod = alters CendR peptide binding to human NRP-1; O14786; FAM-RPARPAR peptide binding to NRP-1, fluorescence polarization; inhibition, % at 25 µM; hit rate 0.85% among 360,000;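 active = inhibition or corrected inhibition above about 18%, plus a signal ratio from 0.5 to 1.5, limit read from the data, passing the limit was not always enough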
# F508del corr = CFTR F508del correction in bronchial cells; CFBE cells, YFP halide quenching; stimulated with forskolin plus potentiator P3; % fluorescence drop versus neutral controls; activity (quench increase), % at 7.58 µM; hit rate 0.36% among 350,000; AID 720511;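 active = mean added fluorescence quench of at least 8% versus neutral control, with both replicates also reaching 8%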;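 also: cells transiently co-express mutant CFTR-F508del with the halide-sensitive YFP; corrector assay measuring rescue of mutant channel to the surface after 24 h compound exposure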
# ATG4B inh = blocks human ATG4B protease cleavage of LC3 substrate; hit rate 0.51% among 340,000; inhibition, % at 8.33 µM; ATG4B cleavage of LC3-PLA2, NBD-HPC fluorescence, 1 h; Q9Y4P1; in the data active = inhibition above about 40%
# Target sequence (Q9Y4P1 whole entry, looked up): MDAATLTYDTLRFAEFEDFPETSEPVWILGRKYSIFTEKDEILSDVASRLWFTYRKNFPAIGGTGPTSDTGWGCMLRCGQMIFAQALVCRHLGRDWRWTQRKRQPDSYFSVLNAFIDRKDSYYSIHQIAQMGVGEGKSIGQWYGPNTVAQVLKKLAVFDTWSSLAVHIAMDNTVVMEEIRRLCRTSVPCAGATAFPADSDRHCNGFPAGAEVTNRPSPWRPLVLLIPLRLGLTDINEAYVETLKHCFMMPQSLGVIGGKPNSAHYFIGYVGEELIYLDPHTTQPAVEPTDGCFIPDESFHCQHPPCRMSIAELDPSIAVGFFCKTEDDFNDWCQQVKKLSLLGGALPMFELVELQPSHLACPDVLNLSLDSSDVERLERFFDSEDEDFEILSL
# SKN-1 inh = inhibitors of C. elegans SKN-1; C. elegans VP596 Pgst-4::GFP/RFP ratio, acrylamide-induced, 24 h; inhibition, % at 21.8 µM; hit rate 0.49% among 360,000; AID 624304;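 active = interference check ratio from 0.5 to 1.5 plus GFP to RFP signal ratio inhibition reaching or exceeding a fixed threshold, cut at about 30% in these data, passing the limit was not always enough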
# MPTP inh = inhibitors of mitochondrial permeability transition pore; hit rate 1.4% among 360,000; inhibition, % at 10 µM; AID 602449; isolated mouse mitochondria, Ca2+ swelling absorbance, 30 min;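 active = inhibition of 50% or more, scaled per plate between neutral and stimulator controls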;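 also: 0% = DMSO wells given calcium and 100% = 1 mM EGTA wells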
# Rh123 counter = Rhodamine 123 counter-screen of mitochondrial pore hits. shares compounds with MPTP inh. isolated mitochondria, membrane potential, Rhodamine 123 fluorescence. inhibition, % at 10 µM. hit rate 78% among 5,000; in the data active = inhibition above about 22%;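 also: 0% = DMSO vehicle and 100% = positive control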
# MPTP swell DR = MPTP inhibition, dose response swelling confirmation. shares compounds with MPTP inh. IC50, µM. isolated mitochondria swelling, absorbance. hit rate 58% among 780; in the data active = IC50 below about 20 µM
# MPTP cs DR = active in counter-screen for permeability transition pore inhibitors. hit rate 49% among 780. shares compounds with MPTP inh. isolated mitochondria counterscreen, fluorescence read-out. IC50, µM; in the data active = IC50 below about 80 µM
# * = called active by the depositor; i = inactive; x = no result shown. Sampled rows, rich in hits. Any-hit rate of the full collection: about 2.7%.
SMILES,NRP1-CendR mod,F508del corr,ATG4B inh,SKN-1 inh,MPTP inh,Rh123 counter,others
CCc1c(C)sc(NC(=O)Cn2nc(C(F)(F)F)c3c2CCCC3)c1C#N,-24.9,x,-6.4,-11.8,65.1*,76.6*,
Cc1nc2ccccc2c(N)c1C(=O)/C=C/c1ccccc1,-5.9,4.7,4.4,-3.2,95.5*,84.4*,
CN1CCN(C(c2ccc(F)cc2)c2ccc3cccnc3c2O)CC1 (stereo not given),9.2,x,-0.2,24.2,-2.3,x,
Cc1cc(C)nc(NCc2ccc(Cl)cc2)n1,-89.9,0.8,1.9,1.0,-1.1,x,
C[C@@H]1CN([C@H](C)CO)C(=O)Cc2cc(NS(=O)(=O)c3ccccc3)ccc2O[C@H]1CN(C)Cc1ccc(C(=O)O)cc1,x,-1.9,x,x,x,x,
O=C(CSCc1ccccc1)Nc1ccc(F)c(F)c1,-6.1,x,29.0,12.5,71.0*,63.1*,
COc1cc(CNn2nnnc2N)cc(Br)c1OCc1c(Cl)cccc1Cl,5.1,x,-12.2,9.4,51.8*,30.4*,
CCCCN1CC(COCc2ccccc2)Oc2cccc(Oc3ccc(F)cc3OC)c2S1(=O)=O (stereo not given),x,-3.2,x,x,x,x,
Cc1ccc(C(=O)NCC(=O)NCCSc2ccc(Br)cc2)cc1,4.5,1.9,8.2,2.8,-0.9,x,
Cc1csc2ncnc(N3CCN(S(=O)(=O)c4cccc(C(F)(F)F)c4)CC3)c12,6.1,4.3,-1.4,0.2,97.0*,93.0*,
CCSc1nnc(NC(=O)c2cccc(S(=O)(=O)N(C)c3ccc(C)cc3)c2)s1,-2.5,x,-4.5,-4.5,72.5*,73.2*,
Cn1c(SCCC#N)nnc1-c1ccc(F)cc1,0.1,x,x,-14.6,1.8,x,
CCC(=O)N(C)C[C@@H]1Oc2cc(-c3ccc(C)cc3)ccc2S(=O)(=O)N([C@@H](C)CO)C[C@H]1C,x,0.2,x,x,x,x,
COc1ccc(NC(=S)Nc2ccc(C)c(Cl)c2)cc1OC,5.3,-1.7,2.9,-2.9,52.5*,100.0*,
Cc1cc(C)n(C(=O)/C(C#N)=N/Nc2cc(Cl)cc(Cl)c2)n1,4.6,x,4.3,3.7,103.0*,93.6*,
C/C(O)=C(/C#N)c1nc2ccccc2[nH]1,9.0,x,-1.7,-9.9,-1.7,x,
Cc1cc(C)n(-c2nc(N(c3ccccc3)c3ccccc3)nc(-n3nc(C)cc3C)n2)n1,-1.5,x,-0.1,9.3,80.5*,2.1,
Cc1ccc2nc(/C(C#N)=C\c3ccc(N4CCCCC4)c([N+](=O)[O-])c3)[nH]c2c1,1.4,x,-2.9,6.7,55.7*,63.5*,
COc1ccc(N2CCc3c(C)nc4c(OC)cc(OC)cc4c32)c(OC)c1,-20.1,x,-1.5,33.5,63.9*,72.4*,
NNC(=O)c1cc(-c2cccs2)nc2ccccc12,-6.1,-2.7,1.0,-6.3,-0.7,x,
N#C/C(=C(/O)C(Cl)(Cl)Cl)c1nc2ccccc2[nH]1,-8.3,4.2,0.3,-3.5,75.5*,81.3*,
COc1ccc(C(=O)N(C)CC2CCN(CCc3cccc(C(F)(F)F)c3)CC2)cc1C,-14.0,0.9,2.2,2.8,53.1*,-3.2,MPTP swell DR=11.8*;MPTP cs DR=42.1*
O=C(NCC1CCCCC1)c1cc2ccccc2cc1O,-2.8,2.1,19.4,-11.3,59.4*,80.8*,
N#C/C(=N\Nc1ccccc1Cl)C(=O)c1ccccc1,3.5,x,5.7,-8.1,91.0*,101.7*,
Cc1ccc(OCC(=O)c2cc(C)n(CC(F)(F)F)c2C)c([N+](=O)[O-])n1,1.3,0.6,5.3,3.3,-0.1,x,
SMILES,NRP1-CendR mod,F508del corr,ATG4B inh,SKN-1 inh,MPTP inh,Rh123 counter,others
CCOC(=O)C1=NN(C(=O)c2ccc(OC)cc2)C(O)(c2ccc(Cl)cc2)C1 (stereo not given),-8.3,-3.0,-8.6,-2.8,6.6,x,
CCCN(C)C[C@@H]1Oc2cc(C#CC(C)C)ccc2S(=O)(=O)N([C@@H](C)CO)C[C@H]1C,x,-2.0,x,x,x,x,
CC(=O)c1ccc(Oc2ccc(C(C)=O)cc2)cc1,-3.6,x,0.1,-4.9,-1.1,x,
Oc1ccc(Br)cc1/C=N/n1cnc2ccccc21,-13.1,x,-3.5,8.0,73.5*,66.8*,
CCCc1cc(=O)oc2cc(C)cc(OCC(=O)NCCCn3ccnc3)c12,-1.1,-1.3,-2.9,-0.3,1.0,x,
CC(NC(=S)Nc1cccc(C(F)(F)F)c1)C(C)(C)C (stereo not given),5.1,-0.4,-0.2,1.7,94.4*,94.8*,
O=C(Nc1ccncc1)Nc1ccncc1,5.7,-0.6,4.2,8.8,2.9,x,
O=C(Cc1ccccc1)N/N=C/c1cc(Br)cc(Br)c1O,1.7,1.4,-5.7,4.0,3.0,x,
Cc1noc(C)c1NC(=O)Nc1ccc2c(c1)CC(=O)N([C@@H](C)CO)C[C@@H](C)[C@H](CN(C)C)O2,x,1.0,x,x,x,x,
CC(O)CNc1nc2c(c(=O)n(C)c(=O)n2C)n1Cc1cccc(C(F)(F)F)c1 (stereo not given),9.9,x,-4.0,-27.9,0.0,x,
Cc1nn(C)c(C)c1NC(=O)Nc1ccc(Cl)c(Cl)c1,-2.2,-1.5,1.0,-4.9,101.5*,88.3*,
Oc1ccc(Oc2ccc(Oc3ccc(O)cc3)cc2)cc1,-8.6,-4.4,-1.8,2.7,62.4*,80.4*,
COc1cccc(C(=O)Nc2ccc(Cl)c(C(F)(F)F)c2)c1,-0.1,x,-7.6,11.6,99.2*,89.0*,
CCOC(=O)c1[nH]c(C)c(/C(O)=C2\C(=O)C(=O)N(CCCN3CCOCC3)C2c2cccnc2)c1C (stereo not given),-7.0,x,4.3,4.5,-5.3,x,
Clc1ccc(OCCCN2CCCCC2)c(Br)c1,16.2,-4.2,6.9,10.5,78.4*,-3.3,MPTP swell DR=i;MPTP cs DR=>80

# Screening data as filed in PubChem BioAssay.
